Screening data as filed in PubChem.
Sampled rows, rich in hits. Any-hit rate of the full collection: about 2.4%.
POLB inh: qHTS Assay for Inhibitors of DNA Polymerase Beta; P06746; Pol beta primer extension/strand displacement, fluorescence kinetic; Potency, µM (series often up to 114 µM), inactives show at the top dose activity change, negative = inhibition, most hits filed as inhibitors; 340,000 compounds, 1.3% hits; AID 485314, 2010; also: % is scaled to controls: 0 for no effect and ±100 for the full control effect
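Curves were derived by four-parameter Hill fits of normalized qHTS data. The kinetic fluorescent primer-extension read was taken at 0 and 10 min after 50 nM substrate, following a 15 min room-temperature preincubation of 10 nM enzyme with compounds.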
Pol eta inh-1: qHTS for Inhibitors of Polymerase Eta; recombinant Pol eta, fluorescent DNA replication assay; Potency, µM (titrated, usually from 114 µM), for the others: at the highest dose activity change, negative = inhibition, usual class: inhibitors; 390,000 compounds, 1.2% hits; DNA polymerase eta (Homo sapiens), Q9Y253; also: % is scaled to controls: 0 for no effect and ±100 for the full control effect
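Fluorescent replication assay: 50 nM final substrate added after a 15 min room-temperature compound preincubation with 10 nM enzyme. Signal taken at 0 min and again at 10 min.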
Pol kappa inh-1: qHTS for Inhibitors of Polymerase Kappa; 400,000 compounds, 0.53% hits; Potency, µM (titrated, usually from 107 µM), without a hit: top-dose activity, negative = inhibition, usual class: inhibitors; purified Pol kappa, fluorescent DNA synthesis assay, 10 min; also: % is scaled to controls: 0 for no effect and ±100 for the full control effect
Target sequence (Q9UBT6 whole entry, looked up): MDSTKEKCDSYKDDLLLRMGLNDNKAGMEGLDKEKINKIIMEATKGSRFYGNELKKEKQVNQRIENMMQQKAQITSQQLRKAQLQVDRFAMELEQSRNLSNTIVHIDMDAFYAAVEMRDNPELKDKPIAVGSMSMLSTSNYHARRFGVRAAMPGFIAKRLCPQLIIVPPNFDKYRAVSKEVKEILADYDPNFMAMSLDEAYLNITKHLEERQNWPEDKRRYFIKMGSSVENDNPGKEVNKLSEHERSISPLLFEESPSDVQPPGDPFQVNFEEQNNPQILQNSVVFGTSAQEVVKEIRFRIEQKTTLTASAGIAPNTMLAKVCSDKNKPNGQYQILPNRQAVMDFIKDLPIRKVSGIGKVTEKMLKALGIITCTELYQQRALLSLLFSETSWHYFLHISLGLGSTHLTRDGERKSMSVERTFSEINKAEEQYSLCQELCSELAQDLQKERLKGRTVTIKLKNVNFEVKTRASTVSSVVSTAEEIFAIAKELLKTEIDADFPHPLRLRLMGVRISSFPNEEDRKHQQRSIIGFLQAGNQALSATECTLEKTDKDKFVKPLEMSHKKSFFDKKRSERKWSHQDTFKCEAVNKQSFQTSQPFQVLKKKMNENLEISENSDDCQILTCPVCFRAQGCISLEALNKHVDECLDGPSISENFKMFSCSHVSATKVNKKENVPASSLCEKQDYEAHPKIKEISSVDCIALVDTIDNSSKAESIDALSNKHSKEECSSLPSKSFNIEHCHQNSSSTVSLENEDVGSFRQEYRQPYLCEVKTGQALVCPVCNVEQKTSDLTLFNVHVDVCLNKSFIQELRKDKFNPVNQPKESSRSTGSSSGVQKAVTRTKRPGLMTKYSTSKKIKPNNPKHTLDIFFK
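Here, compound and 10 nM enzyme are combined for 15 min at room temperature; adding 50 nM substrate (final) starts DNA synthesis, tracked by fluorescence at 0 and 10 min against buffer-only wells.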
FEN1 inhibitor: qHTS Assay for the Inhibitors of Human Flap endonuclease 1 (FEN1) | AID 588795, 2011 | 390,000 compounds, 0.35% hits | Recombinant FEN1 flap cleavage, fluorescence, 15 min | Potency, µM (series often up to 114 µM), inactives show at the highest dose activity change, negative = inhibition, usual class: inhibitors | P39748; also: % is scaled to controls: 0 for no effect and ±100 for the full control effect; nearly all actives have a fitted effect of over 65% in size
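Potency values derive from four-parameter Hill fits of normalized qHTS data. The reaction used 10 nM FEN1 preincubated 15 min at room temperature with compound, then 50 nM DNA substrate, read at 0 and 15 min.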
WRN helicase inh: qHTS for Inhibitors of WRN Helicase; WRN helicase unwinding, fluorescent forked duplex, kinetic; Potency, µM (series often up to 114 µM), for inactives: at the highest dose activity change, negative = inhibition, usual class: inhibitors; 360,000 compounds, 0.46% hits; AID 651768, 2012; also: % is scaled to controls: 0 for no effect and ±100 for the full control effect; nearly all actives have a fitted effect of over 55% in size
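Screening of the MLSMR collection measured strand separation of a quenched forked DNA duplex (100 nM) by 20 nM WRN with 2 mM ATP, all final. Compounds were preincubated with enzyme 15 min at room temperature.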
POLI inh: qHTS for Inhibitors of Polymerase Iota | DNA polymerase iota (Homo sapiens), Q9UNA4 | Pol iota fluorescent replication assay, 10 min | Potency, µM (doses to about 115 µM), for inactives: at the highest dose activity, negative = inhibition, hits mostly inhibitors | 390,000 compounds, 1% hits | AID 588590, 2011
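Fluorescent replication assay read twice, at 0 min and 10 min after adding 50 nM (final) substrate. Enzyme (10 nM) and compounds were first incubated 15 min at room temperature; enzyme-free buffer wells were negative controls.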
PGK validate: qHTS for inhibitors of Phosphogylcerate Kinase: Hit Validation Screen | TbPGK coupled GAPDH assay, Kinase-Glo luminescence | AID 686980, 2013 | 500 compounds, 79% hits | shares compounds with Pol kappa inh-1 | Potency, µM (titrated, usually from 57.5 µM), for the others: at the top dose activity change, negative = inhibition, hits mostly inhibitors; also: % is scaled to controls: 0 for no effect and ±100 for the full control effect; nearly all actives have a fitted effect of over 65% in size
POLI cherry-pick: qHTS for Inhibitors of Polymerase Iota: Confirmatory Assay for Cherry-picked Compounds | AID 720496, 2013 | 1,500 compounds, 77% hits | Pol iota primer extension, TAMRA/BHQ fluorescence | shares compounds with Pol kappa inh-1 | Potency, µM, hits mostly inhibitors
Pol kappa inh-2: qHTS for Inhibitors of Polymerase Kappa: Confirmatory Assay for Cherry-picked Compounds | AID 720501, 2013 | shares compounds with Pol eta inh-1 | 920 compounds, 76% hits | Potency, µM, most hits filed as inhibitors | purified Pol-kappa, fluorescent strand-displacement substrate
Pol eta inh-2: qHTS for Inhibitors of Polymerase Eta: Confirmatory Assay for Cherry-picked Compounds; AID 720502, 2013; Pol eta primer extension, TAMRA/BHQ fluorescence, 10 min; 2,600 compounds, 64% hits; Potency, µM, usual class: inhibitors; shares compounds with Pol eta inh-1
* = called active by the depositor; ? = inconclusive; · = no result shown; [ ] = another dose, or the depositor's remark. Calls follow the shape of the dose curve; as a rule, active = well fitted curve in the direction sought with a large enough effect; inconclusive = small, poorly fitted or top-dose-only effect, or another doubt; inactive = no such curve, though single readings can be large; an effect the other way counts as inactive or inconclusive. Potency is read from the fitted curve at half-maximal effect.

SMILES	POLB inh	Pol eta inh-1	Pol kappa inh-1	FEN1 inhibitor	WRN helicase inh	POLI inh	POLI cherry-pick	Pol eta inh-2	others
O=C1NC(=Nc2ccc3ccccc3c2)S/C1=C/c1ccco1	8.9µM*	35µM*	?	-8%	-4%[11.6 µM]	?	38*	?	Pol kappa inh-2=27*
Nc1ccnc2c1ncn2[C@@H]1O[C@H](CO)[C@@H](O)[C@H]1O	·	·	9%[19.4 µM]	·	·	·	·	·
COc1ccc(N/C(N)=N/c2nc(C)cc(C)n2)c(OC)c1	-11%	-6%	0%	-12%	22%	27%	·	·
CCN(CC)S(=O)(=O)c1cccc(N=NC2=C(O)CCCC2=O)c1	-10%	-6%	-12%	-4%	1%	37%	·	·
N=C1/C(=C/c2ccco2)C(=O)N=C2SC(CC(=O)N3CCCC3)=NN12	?	14µM*	?	-34%	50µM*	16µM*	38*	24*
Cc1ccc(C)c(CN2C(=O)c3ccccc3S(=O)(=O)c3ccc(C(=O)N(C)C4CCCCC4)cc32)c1	-29%	·	-14%	-6%	·	-15%	·	·
NC(=O)Cn1c(=O)n(Cc2ccco2)c(=O)c2c3c(sc21)CCCCC3	10µM*	40µM*	25µM*	-12%	?	?	?	?
N#Cc1ccccc1S(=O)(=O)N1CCN(C(=O)c2cc3c(s2)CCC3)CC1	·	20µM*	?	-8%	-13%[11.6 µM]	?	?	?	Pol kappa inh-2=?
c1ccc2[nH]ccc2c1	·	·	0%[19.4 µM]	·	·	·	·	·
CCOc1ccc(/C=C/c2nc(C#N)c(N(C)C)o2)cc1	11%	-13%	2%	-1%	·	8%	·	·
COc1ccc(CCNC(=O)c2nc(-c3ccc(Cl)cc3)n3c2CCCCC3)c(OC)c1	0%	-23%	3%	-21%	·	32%	·	·
CN(C)C(=O)COC(=O)c1ccc(S(=O)(=O)NCc2ccco2)cc1	25µM*	22µM*	?	16%	-4%[11.6 µM]	?	60*	38*
COc1cc(/C=C2\SC(=O)N(c3cccc(Cl)c3)C2=O)cc([N+](=O)[O-])c1O	6.3µM*	?	?	89µM*	50µM*	6.3µM*	38*	?	PGK validate=4.6µM*;Pol kappa inh-2=4.2*
O=C(O)c1ccc(N2C(=O)/C(=C/c3ccc(-c4ccc([N+](=O)[O-])cc4)o3)C=C2c2ccccc2)cc1	10µM*	3.5µM*	?	?	56µM*	?	8.4*	7.6*
O=[N+]([O-])c1cc(S(=O)(=O)Nc2ccc(Cl)cc2)ccc1N/N=C/c1ccncc1	10%	3%	-5%	-11%	7%	-8%	·	·
Cc1ccc(NC(=O)Cn2cc(S(=O)(=O)Cc3ccc(F)cc3)c3ccccc32)cc1Cl	25µM*	18µM*	?	-12%	·	79µM*	47*	43*
Nc1c(/C=C2/C=CC(=O)C(O)=C2)c(=O)nc2sc(CC(=O)N3CCOCC3)nn12	·	3.5µM*	?	25µM*	?	8.9µM*	17*	6*	PGK validate=9.2µM*
CN1/C(=C/C=C/c2n(C)c3cc([N+](=O)[O-])c([N+](=O)[O-])cc3[n+]2C)C(C)(C)c2ccccc21	·	?	·	·	?	·	·	·	PGK validate=?
O=C(Oc1ccccc1)N1CCC2(CC1)CN(c1ccncc1)C2	·	·	-11%[60.1 µM]	·	·	·	·	·
CCN1CCN(Cc2nc3cc(NC(=O)c4ccccc4[N+](=O)[O-])ccc3n2CC)CC1	21%	-1%	-7%	-4%	·	17%	·	·
CCCSc1ncc(Cl)c(C(=O)Nc2c(C(=O)Nc3ccc(C)cc3)oc3ccccc23)n1	0%	·	1%	3%	·	-3%	·	·
CC[C@H](C)[C@H](NC(=O)[C@H](Cc1ccc(O)cc1)NC(=O)[C@@H]1CCCN1C(=O)[C@H](CCCCN)NC(=O)[C@@H](N)CCCCN)C(=O)N[C@@H](CC(C)C)C(=O)O	·	·	18%[60.1 µM]	·	·	·	·	·
O=C(CSc1nc(-c2ccc(F)cc2)nc2c1Cc1ccccc1O2)Nc1ccc(C(=O)O)cc1	4.5µM*	?	?	?	?	1.4µM*	7.5*	·	PGK validate=2.1µM*;Pol kappa inh-2=7.5*
CC(=O)NC(Cc1ccc([N+](=O)[O-])cc1)C(=O)NCC(N)C(=O)c1ccccc1 (stereo not drawn)	·	·	-8%	-2%	·	-10%	·	·
O=C(COC(=O)/C=C/c1cccc(F)c1)Nc1ncccn1	-27%	28µM*	?	-4%	-30%	50µM*	42*	48*
CCc1ccccc1NC(=O)CN1C(=O)COc2ccc(S(=O)(=O)Nc3ccccc3)cc21	10%	-1%	-4%	-5%	·	-17%	·	·
O=C(NCCCN1CCOCC1)c1cc(-c2ccco2)nc2ccccc12	·	11µM*	79µM*	?	50µM*	10µM*	34*	38*	Pol kappa inh-2=17*
O=C1C=C(O)c2[nH]c(=O)ccc2C1=O	·	18µM*	?	?	?	18µM*	53*	48*	Pol kappa inh-2=24*
CCOc1cc(/C=N/Nc2ccc(S(=O)(=O)Nc3ccccc3C(=O)O)cc2[N+](=O)[O-])cc(Cl)c1O	·	25µM*	·	·	?	·	47*	67*	Pol kappa inh-2=24*
COc1cc2c(C(=O)N(C)c3cc(Cl)ccc3OC)cn(CC(C)C)c(=O)c2cc1OC	47%	-18%	-14%	-15%	·	25%	·	·
